In the supplement of paper PMC12669032:
Unmarked numbers belong to inactive results.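 How the source made its calls: active = AUC reduced over 20% with Padj below 0.05 in at least 2 of 3 replicates; inactive = otherwise.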

Tests used:
Roseburia intestinalis = test: growth AUC relative to DMSO control (median of replicates) (fraction); higher = more growth (less inhibition), active = hit call of the paper; details: 20 µM; 24 h
Method in brief: (§1)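 Three biological replicates, each grown on a separate day, were combined as a median for every value. In each, a gut bacterial monoculture in mGAM started at OD600 0.05 and grew anaerobically at 37 °C with 20 µM compound (1% DMSO), with OD600 read hourly over 24 h. Area under the growth curve was normalised against the plate median of solvent-only wells, or against row and column medians on the industrial chemical plate, after the minimum OD was set to 0.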

Streptococcus salivarius = test: as above; details: 20 µM; 24 h
Method in brief: as §1

Structure (SMILES)	growth AUC (Roseburia intestinalis)	growth AUC (Streptococcus salivarius)
S=C([S-])NCCNC(=S)[S-].S=C([S-])NCCNC(=S)[S-].[Mn+2].[Zn+2]	0.999	1.03
C[S+](C)CCC(=O)O.[Cl-]	1.01	0.994
Nc1ccc(S(=O)(=O)Nc2cnc3ccccc3n2)cc1	0.991	1.03
CCCN(CCC)C(=O)SCC	0.948	1
CSC(=O)c1cccc2nnsc12	0.953	0.968
CCCCC(CC)CN1C(=O)C2C(C1=O)[C@H]1C=C[C@@H]2C1 (mixture of isomers)	1.07	1
CN(C)C(=O)Nc1cc(C(C)(C)C)on1	1.03	1
[S]	0.952	0.997
COC(=O)[C@@H](C)Oc1ccc(Oc2ncc(C(F)(F)F)cc2Cl)cc1	1	0.984
COC1CCC2(CC1)NC(=O)C(O)(c1cc(C)ccc1C)C2=O (stereo not given)	1.01	1.01
O=C(O)Cc1cccc2ccccc12	1.04	0.99
CC(=O)Oc1c(Cl)c(Cl)c(Cl)c(Cl)c1Cl	1.04	0.909
O=C(O)COc1ccc(Cl)c2cccnc12	0.963	1.05
COC(=O)Cc1cccc2ccccc12	1.04	1.01
N[C@@H](Cc1cc(I)c(Oc2cc(I)c(O)c(I)c2)c(I)c1)C(=O)O	0.798	0.923
COc1cc(Cl)ccc1Oc1ccc(Cl)cc1Cl	0.991	1.05
CC[N+](CC)(CC(=O)Nc1c(C)cccc1C)Cc1ccccc1.O=C([O-])c1ccccc1	1.02	1.01
CC(C)NS(=O)(=O)NC(=O)c1cc(NC(N)=O)c(F)cc1Cl	0.981	0.887
CC(C)c1cccc2c(=O)c3ccccc3sc12	1.02	1.05
N#Cc1c(N)nc(NC2CC2)nc1N	0.999	1
FC(F)(F)C(=NOCC1OCCO1)c1ccc(Cl)cc1	1.17	1.02
Nc1cccc(O)c1	0.989	1.02
COC(=O)c1cccc(C)c1S(=O)(=O)NC(=O)Nc1nc(OCC(F)(F)F)nc(N(C)C)n1	0.984	0.984

Structure (SMILES)	growth AUC (Roseburia intestinalis)	growth AUC (Streptococcus salivarius)
CN(C)C(=O)Nc1ccccc1	0.983	0.969
Br[C@@H]1CC[C@H](Br)[C@H](Br)CC[C@@H](Br)[C@@H](Br)CC[C@H]1Br	0.962	0.868
c1ccc(Sc2ccccc2)cc1	1.13	0.994
CCCOc1nc2ccc(I)cc2c(=O)n1CCC	0.942	0.994
CON=C(Cc1cccnc1)c1ccc(Cl)cc1Cl	1.05	0.997
NC(=O)c1c(Cl)cccc1Cl	0.906	0.991
CCOC(=O)C1=NN(c2ccc(Cl)cc2Cl)C(C)(C(=O)OCC)C1 (stereo not given)	0.952	0.994
CCCCCCCCc1c(CC)nc2ncnn2c1N	0.948	0.985
COCC(=O)N(c1c(C)cccc1C(=O)O)C(C)C(=O)O (stereo not given)	1.02	0.982
COC(=O)c1c(Cl)c(Cl)c(C(=O)OC)c(Cl)c1Cl	0.964	0.962
CN(C)C=O	1.1	0.999
Cc1nn(C)c(Oc2ccccc2)c1/C=N/OCc1ccc(C(=O)OC(C)(C)C)cc1	0.924	0.993
CC(CNC(=S)[S-])NC(=S)[S-].[Zn+2] (mixture of isomers)	0.979	0.988
O=C(NC(=O)c1c(F)cccc1F)Nc1cc(C(F)(F)F)cc(C(F)(F)F)c1Cl	0.942	0.922
CCN(CC)C(=O)c1cccc(C)c1	0.967	0.96
COCCCNc1nc(NC(C)C)nc(SC)n1	0.995	0.969
CC(=O)CC(c1ccccc1)c1c(O)c2ccccc2oc1=O (stereo not given)	0.952	1
COC(=O)C(C)Oc1ccc(Cl)cc1C (stereo not given)	1.04	0.988
CC1(C)C(C(=O)OC(C#N)c2cccc(Oc3ccccc3)c2)C1C(Br)C(Br)(Br)Br (stereo not given)	0.932	0.972
CC(Oc1ccc(Cl)cc1Cl)C(=O)NC(C)(C#N)C(C)C (stereo not given)	0.968	0.918
O=C(O)[C@@H](S)[C@@H](S)C(=O)O	1	0.997
CCCOC(=O)c1ccc(O)cc1	1	0.979
